Potency and affinity values are given separately. Calls of active or inactive are those of the source. No rule for the calls is given here.
target: KSHV LANA C-terminal domain (residues 932-1162) binding to LBS DNA (UniProt O40947); test: inhibitors of C-LANA binding to LBS DNA, dose response, biochemical, fluorescence polarization, cherry-picked samples (AID 504725); settings: MBP-C-LANA / FAM-LBS DNA fluorescence polarization, percent change from plate compound-well median; series mostly up to 35 µM

outcome, inactive:
COc1cccc(NC(=O)CN(C)C(=O)c2cc3ccccc3cc2OC)c1, CCOC(=O)C1(Cc2cccc(F)c2)CCN(Cc2c(C)nn(CC)c2C)CC1, O=C(/C=C\c1ccccc1)Oc1cccc2cccnc12, COc1ccc(Cn2nnc3c(=O)[nH]c(C4CCCN(C(=O)c5ccccc5)C4)nc32)cc1 (configuration not stated), CCN(C(=O)COC(=O)c1ccc([N+](=O)[O-])o1)C1CCCCC1, Cc1noc(C)c1C(=O)N1CCN(c2ccc(OCc3ccccc3)cc2)CC1, Cc1c(N)cc(S(=O)(=O)O)cc1NC(=O)c1cccc([N+](=O)[O-])c1, O=c1c2cc(O)c(O)cc2oc2cc(O)c(C3OC(CO)C(O)C(O)C3O)c(O)c12 (configuration not stated), Cc1noc(C)c1-c1nc(CSc2ccccc2)no1, Nc1ccc(C(=O)Nc2ccc3c(O)cc(S(=O)(=O)O)cc3c2)cc1, Cc1cc(S(=O)(=O)NC2CCN(Cc3ccccc3)CC2)c(C)cc1Cl, O=C(O)c1ccccc1NS(=O)(=O)c1ccc(N/N=C/c2ccc(O)c(O)c2)c([N+](=O)[O-])c1, COc1ccc(C2(CNC(=O)CCC(=O)O)CCCC2)cc1OC, O=C(/C=N/NC(=O)c1ccc(Cl)cc1Cl)c1ccccc1, Cc1ccc(S(=O)(=O)/N=C2/C=C(Sc3ncn[nH]3)C(=O)c3ccccc32)cc1, COc1ccc(C(C)=O)cc1CN(C)C, Cc1ccc(NC(=S)N/C(=N/S(=O)(=O)c2ccccc2)c2ccccc2)cc1, CCc1nnc(NC(=O)c2cccc(S(=O)(=O)N(C)c3ccccc3)c2)s1, C=CC[C@@H](CC(=O)N(CCO)Cc1ccccc1)C(=O)NC[C@H](OC(=O)[C@@H](CC=C)CC(=O)OC(C)(C)C)c1ccccc1, Cc1cc(C)n(CC(=O)NNC(=O)CC(C)c2ccccc2)n1 (configuration not stated), S=c1c2c(nc3nc[nH]n13)CCC2, O=C(N/N=C\c1ccc([N+](=O)[O-])o1)c1cncc(Br)c1, NC(=O)c1ccc(NC(=O)C2COc3ccccc3O2)cc1 (configuration not stated), Cc1ccc(N(C)C(=O)C2CCCN2S(=O)(=O)c2ccc3c(c2)n(C)c(=O)c(=O)n3C)cc1 (configuration not stated), COc1ccccc1C(=O)NCC(=O)OCC(=O)N(CC(C)C)c1c(N)n(Cc2ccccc2)c(=O)[nH]c1=O, Brc1ccc(-c2noc(COc3ccc4c(c3)CCC4)n2)o1, Cc1ccc(CSc2ncnc3onc(C)c23)cc1, CCCC1(C2CCCC2)NC(=O)NC1=O (configuration not stated), CCCCN(C(=O)CSc1nnc(-c2ccc(Cl)cc2)o1)c1c(N)n(CC(C)C)c(=O)[nH]c1=O, CC(=O)O[C@@H]1[C@@H](OC(C)=O)[C@H](n2ccc3cc([N+](=O)[O-])ccc32)OC[C@@H]1OC(C)=O, COC(=O)c1c(C)oc2ccc(N(C(C)=O)S(=O)(=O)c3ccccc3)cc12, COCCN(C(=O)CN1CCCc2ccccc21)c1c(N)n(Cc2ccccc2)c(=O)[nH]c1=O, CCSc1nnc(Cc2cc(=O)[nH]c(=O)[nH]2)n1-c1ccc(F)cc1, Cc1c(C)n(CCC(=O)O)c2ccccc12, Cc1cc2c(N)cccc2nn1, NC(=S)COc1ccccc1, CC(Sc1nc2ccccc2s1)C(=O)Nc1nnc(C(C)C)s1 (configuration not stated)
